# The list is not random: actives were taken first. Their share in the collection is about 1.7%.
# DUSP3 inh – DUSP3 (human) phosphatase inhibition; P51452; recombinant VHR phosphatase, pNPP absorbance; inhibition, % at 13.3 µM; 0.52% of 290,000 active; AID 1654; in the data active means inhibition above about 50%
# RecA splice inh – blocks M. tuberculosis RecA intein splicing | 0.75% of 290,000 active | P9WHJ3 | inhibition, % (test concentration not listed) | AID 2221 | cell-free RecA intein splicing, fluorescence; in the data active means inhibition above about 30%;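 further: 0% = vehicle wells and 100% = reference inhibitor control wells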
# Target sequence (P9WHJ3 whole entry, looked up, canonical isoform): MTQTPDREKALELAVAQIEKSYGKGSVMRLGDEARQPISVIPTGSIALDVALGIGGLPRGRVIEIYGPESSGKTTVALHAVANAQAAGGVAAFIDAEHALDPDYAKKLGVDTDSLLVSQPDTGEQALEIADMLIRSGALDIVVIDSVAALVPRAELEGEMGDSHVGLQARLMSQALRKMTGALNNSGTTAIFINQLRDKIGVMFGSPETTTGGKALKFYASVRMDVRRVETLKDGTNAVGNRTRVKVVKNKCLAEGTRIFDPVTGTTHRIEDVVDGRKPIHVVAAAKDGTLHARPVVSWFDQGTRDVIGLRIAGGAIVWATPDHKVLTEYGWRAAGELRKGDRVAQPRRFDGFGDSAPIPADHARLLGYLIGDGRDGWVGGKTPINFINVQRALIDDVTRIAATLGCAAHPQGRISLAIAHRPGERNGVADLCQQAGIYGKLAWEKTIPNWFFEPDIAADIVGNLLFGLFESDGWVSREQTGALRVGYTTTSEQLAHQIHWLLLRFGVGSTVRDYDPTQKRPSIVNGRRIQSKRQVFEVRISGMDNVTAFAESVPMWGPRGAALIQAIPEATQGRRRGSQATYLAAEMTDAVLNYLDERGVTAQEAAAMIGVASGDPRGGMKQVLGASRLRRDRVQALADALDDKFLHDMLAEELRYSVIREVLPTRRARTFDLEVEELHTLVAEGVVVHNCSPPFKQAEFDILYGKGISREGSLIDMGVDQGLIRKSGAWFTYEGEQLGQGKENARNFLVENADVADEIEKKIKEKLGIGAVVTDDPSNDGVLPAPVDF
# CCHF vOTU inh-1 – CCHFV vOTU protease inhibition | AID 651958 | 0.55% of 370,000 active | Pep-AMC fluorescence | inhibition, % at 11.5 µM; further: 0% = vehicle wells with enzyme and 100% = no enzyme wells
# 3CLpro inhibitor – SARS-CoV 3CLpro protease inhibition | P0C6X7 | recombinant SARS-CoV 3CLpro, quenched FRET peptide cleavage | inhibition, % at 6 µM | 0.14% of 290,000 active; in the data active means inhibition above about 12%
# PriA SSB inh – blocks PriA binding to SSB C-terminal tail; AlphaScreen SSBct-PriA binding, biotinylated peptide; inhibition, % at 33 µM; 0.6% of 430,000 active; AID 1272365; in the data active means inhibition mostly above about 37%, no sharp cut-off; inactive means mostly below about 20%;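 further: plate controls were negative control peptide for no effect and reference peptide for full effect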
# CCHF vOTU inh-2 – confirmation of CCHF virus vOTU protease inhibitors | Recombinant CCHFV vOTU, Pep-AMC fluorescence | shares compounds with CCHF vOTU inh-1 | inhibition, % at 11.5 µM | 17% of 1,900 active | AID 686976
# Starred values were filed as active, the others as inactive; i = inactive; . = no result given. Unless noted, no stated cut-off is given here; in the data, active means inhibition above about 30%; inactive means the rest.
SMILES,DUSP3 inh,RecA splice inh,CCHF vOTU inh-1,3CLpro inhibitor,PriA SSB inh,CCHF vOTU inh-2
Cn1c2ccccc2c2cc(/C=C(\NC(=O)c3ccccc3)C(=O)O)ccc21,-4,0,30*,4,-8,-6
Cc1ccc([C@@H]2CC=C(C(=O)O)[C@H](c3ccc(C(C)(C)C)cc3)N2S(=O)(=O)c2ccc(C)cc2)cc1,.,.,42*,.,2,19
CC(C)CCN1C(=O)C(C)(C)COc2cc(NC(=O)c3cccc(F)c3)ccc21,.,.,.,.,-7,.
CC1(C(=O)NS(=O)(=O)c2cccc(F)c2)CCN1C(=O)C1CCCCC1 (stereo not drawn),.,.,34*,.,.,-17
O=[N+]([O-])c1ccccc1N=NNc1ccccc1,.,.,6,.,0,.
CNc1ccc(Br)cc(C(=O)/C=C/c2ccc(OC)cc2)c1=O,-11,0,36*,0,6,-5
O=C(Cc1cccc(F)c1)NC1(c2nc(-c3cccnc3)no2)CCCCC1,.,.,.,.,-1,.
COc1cccc(Sc2ccc(N3CCC(C(=O)NCCCc4ccco4)CC3)nn2)c1,.,.,.,.,-12,.
COc1ccc(C(N)=NOC(=O)CCCc2ccccc2)cc1OC,.,.,.,.,-51,.
Cc1csc(NC(=O)CCCn2nc(-c3ccco3)ccc2=O)n1,.,.,.,.,-11,.
C/C(=N\NC(=S)NC1CCCCC1)c1ccc(OC(F)F)cc1OC(F)F,13,0,33*,-8,.,-6
CCC(=O)N1CCCC(C)(C(=O)Nc2ccc(OC(F)F)cc2)C1 (stereo not drawn),.,.,31*,.,.,-18
Cc1cc(C)cc(N(CC(=O)Nc2ccc(C(F)(F)F)cc2)S(=O)(=O)c2c(C)[nH]c(=O)[nH]c2=O)c1,-31,12,33*,10,-4,-13
O=C(O)COc1ccccc1/C=N/Nc1ccc(S(=O)(=O)Nc2ccc(Cl)cc2)cc1[N+](=O)[O-],18,7,37*,9,.,17
CSc1cccc2sc(NC(=O)C3CC3)nc12,.,.,.,.,-4,.
C=CC[C@@H](CC(=O)N(CCO)Cc1ccccc1)C(=O)N[C@H](COC(=O)[C@@H](CC=C)CC(=O)OC(C)(C)C)Cc1ccccc1,.,.,37*,.,-10,21
Oc1cccc2ccc(N3CCN(c4ccccc4)CC3)nc12,.,.,.,.,-9,.
COc1cccc(/C=N/Nc2ccnc(=O)[nH]2)c1O,10,-2,31*,1,.,-9
COc1ccc(/C=C\C(=O)Nc2c(C(=O)Nc3ccc(C)cc3)oc3ccccc23)cc1OC,.,.,.,.,14,.
CC(=O)c1cccc(NC(=O)CSc2ccc(-n3ccnc3)nn2)c1,.,.,.,.,-7,.
Cc1oc2c(cc(NS(=O)(=O)c3ccc(F)cc3)c3ccccc32)c1C(=O)O,-4,-1,30*,8,-1,-10
CC1=C(SCc2ccccc2)C(=O)c2ccccc2C1=O,.,.,104*,.,4,87*
CN1CCN(C2=C(Cl)C(=O)c3ccccc3C2=O)CC1,.,.,106*,.,16,99*
COCCn1c(SCC(=O)NCC2CCCO2)nc2c(c1=O)SC(C)C2 (stereo not drawn),-9,1,32*,-1,-9,-10
O=S(=O)(NCCc1ccc(N2CCCC2)cc1)c1ccc2c(c1)OCCO2,.,.,.,.,15,.
SMILES,DUSP3 inh,RecA splice inh,CCHF vOTU inh-1,3CLpro inhibitor,PriA SSB inh,CCHF vOTU inh-2
CCN(CC)S(=O)(=O)c1ccc(N/N=C/c2ccccc2OCC(=O)O)c([N+](=O)[O-])c1,6,0,34*,4,.,8
COc1ccc(NS(=O)(=O)c2ccc3c(c2)[C@H]2C=CC[C@H]2[C@@H](c2ccc(C(=O)O)cc2)N3)cc1,-4,19,39*,2,9,26
COc1ccc(Cl)cc1NC(=O)CSc1nnc2[nH]c(=O)c(C)c(C)n12,.,.,.,.,-14,.
Cc1[nH]nc2c1C(C1CC=CCC1)C(C#N)=C(N)O2 (stereo not drawn),4,.,2,0,-3,.
O=C(c1ccc(C(F)(F)F)cc1)N1CCC(=O)N([C@H](COCc2ccc(C(F)(F)F)cc2)Cc2ccccc2)CC1,.,.,34*,.,.,7
Cc1ccc(-c2nc(C#N)c(N3CCCC3)o2)cc1,.,.,.,.,49,.
Nc1cc([N+](=O)[O-])cc2oc(-c3ccccc3)cc12,32,3,32*,3,-13,-12
CCOc1ccc(/C=C/C(=O)Nc2ccccc2C(F)(F)F)cc1,-8,0,30*,6,-8,-13
CNC(=O)CS(=O)(=O)C1CCN(S(=O)(=O)c2ccc3oc(=O)n(C)c3c2)CC1,.,.,.,.,-5,.
O=C(CCS(=O)(=O)c1ccccc1)N1CC(Oc2nccs2)C1,.,.,.,.,11,.
O=C1c2ccccc2-c2onc3c(N4CCOCC4)cc(N4CCOCC4)c1c23,.,.,.,.,38,.
COc1ccc2c3c(cccc13)C(=O)N(O)C2=O,-11,-12,-6,-2,-13,.
CC(C)C(=O)NN(C(=O)c1ccccc1)c1ccccc1,27,1,14,2,-8,.
CCOC(=O)c1c(CC(C)C)csc1NC(=O)C(C)C,14,9,7,1,-75,.
COc1ccccc1CC(=O)N1CCN(c2ccccn2)CC1,36,-3,16,5,-9,.
Cc1ccc(S(=O)c2ccc([N+](=O)[O-])c3nonc23)cc1 (stereo not drawn),.,.,32*,.,.,18
COc1ccc(-c2nc(C#N)c(N3CCN(c4ccccc4)CC3)o2)cc1,30,1,5,-1,15,.
N#CC(C#N)[C@H](C#N)c1ccccc1F,.,.,.,.,-10,.
Cc1[nH]n(-c2ccccc2)c(=O)c1-c1ccccc1,-19,-6,7,1,2,.
CCCCCC(=O)N1C[C@@H](n2cc(-c3ccc(F)cc3)nn2)[C@H](O)C[C@@H]1c1ccc(Cl)cc1,.,.,34*,.,.,5
O=C(NCc1ccco1)C1CCN(S(=O)(=O)c2ccccc2C(F)(F)F)CC1,.,.,31*,.,1,-12
CCOc1ccccc1NC(=O)CSc1nnc(-c2cccnc2)n1-n1cccc1,.,.,.,.,-9,.
O=C(O)COc1ccccc1C=NNc1ccc(S(=O)(=O)N2CCOCC2)cc1[N+](=O)[O-],.,.,.,.,0,.
CCOC(=O)c1c(-c2ccc(F)cc2)csc1NC(=O)CSc1ncnc2sc(C)c(C)c12,.,.,.,.,-1,.
CCOC(=O)c1nn(-c2ccccc2)c(=O)c2c(NC(C)=O)scc12,6,-6,-3,0,-17,.
CCNC(=S)N(CCc1c(C)[nH]c2ccc(F)cc12)Cc1cccnc1,-18,2,-6,0,-7,.
Cn1c(=O)c2c(-c3ccccc3)n(-c3ccc(N)cc3)cc2n(C)c1=O,.,.,98*,.,.,92*

# Compound activity from PubChem BioAssay.
